# PMC7862700, “An all-to-all approach to the identification of sequence-specific readers for epigenetic DNA modifications on cytosine”
# Columns and labels:
# Test in all cases: DAPPL (digital affinity profiling via proximity ligation, sequencing); 10 mM Tris-HCl pH 7.5, 50 mM NaCl, 1 mM DTT, 4% glycerol, room temperature, 30 min; GST-TFs on glutathione beads, 16-mer random dsDNA library, 0.1% formaldehyde crosslink after washing; high values mean tight binding
# FLI1 = target: T1, FLI1 (Homo sapiens, UniProt Q01543 1-452); conditions: protein: recombinant; tags: N-terminal GST; dsDNA, one strand shown
# T1 sequence: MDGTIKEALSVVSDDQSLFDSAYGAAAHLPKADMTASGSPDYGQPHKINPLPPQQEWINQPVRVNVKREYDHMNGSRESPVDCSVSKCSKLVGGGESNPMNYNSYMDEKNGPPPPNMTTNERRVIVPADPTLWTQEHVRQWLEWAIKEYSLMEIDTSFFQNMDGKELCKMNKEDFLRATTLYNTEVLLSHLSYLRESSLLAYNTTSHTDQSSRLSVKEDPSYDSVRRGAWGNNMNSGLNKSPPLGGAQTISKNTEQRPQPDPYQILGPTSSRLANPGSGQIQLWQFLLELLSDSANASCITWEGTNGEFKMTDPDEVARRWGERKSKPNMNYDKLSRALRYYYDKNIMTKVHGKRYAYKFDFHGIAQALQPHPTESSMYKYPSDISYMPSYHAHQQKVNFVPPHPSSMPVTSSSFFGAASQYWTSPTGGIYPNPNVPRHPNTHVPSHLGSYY
# In short: (§1)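 Pools were built from human transcription factors expressed in yeast as GST fusions, captured on glutathione beads and DNA-barcoded, along with a tag-only sample. Incubation with 200 nmole of a 16-mer random double-stranded DNA library lasted 30 min at room temperature in Tris/NaCl/DTT/glycerol buffer, and was followed by washing, 0.1% formaldehyde crosslinking, proximity ligation, PCR amplification and Illumina NextSeq500 sequencing. Binding signal is the quotient of each hexamer's read frequency for a factor and its frequency for the tag-only sample.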
# ELK1 = target: T2, ELK1 (Homo sapiens, UniProt P19419 1-428); conditions: protein: recombinant; tags: N-terminal GST; dsDNA, one strand shown
# T2 sequence: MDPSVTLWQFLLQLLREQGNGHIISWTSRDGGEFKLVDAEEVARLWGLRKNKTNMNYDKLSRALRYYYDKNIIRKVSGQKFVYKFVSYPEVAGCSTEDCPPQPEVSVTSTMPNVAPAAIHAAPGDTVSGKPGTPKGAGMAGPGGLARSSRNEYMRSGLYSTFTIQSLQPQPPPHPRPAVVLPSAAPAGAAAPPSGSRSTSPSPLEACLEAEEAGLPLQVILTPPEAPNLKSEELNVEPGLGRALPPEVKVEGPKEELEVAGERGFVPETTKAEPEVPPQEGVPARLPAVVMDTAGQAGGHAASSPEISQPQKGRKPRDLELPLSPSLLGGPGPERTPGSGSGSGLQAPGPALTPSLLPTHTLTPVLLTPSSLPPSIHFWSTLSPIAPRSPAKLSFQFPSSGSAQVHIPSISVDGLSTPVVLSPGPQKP
# In short: as §1
# GABPA = target: T3, GABPA (Homo sapiens, UniProt Q06546 1-454); conditions: protein: recombinant; tags: N-terminal GST; dsDNA, one strand shown
# T3 sequence: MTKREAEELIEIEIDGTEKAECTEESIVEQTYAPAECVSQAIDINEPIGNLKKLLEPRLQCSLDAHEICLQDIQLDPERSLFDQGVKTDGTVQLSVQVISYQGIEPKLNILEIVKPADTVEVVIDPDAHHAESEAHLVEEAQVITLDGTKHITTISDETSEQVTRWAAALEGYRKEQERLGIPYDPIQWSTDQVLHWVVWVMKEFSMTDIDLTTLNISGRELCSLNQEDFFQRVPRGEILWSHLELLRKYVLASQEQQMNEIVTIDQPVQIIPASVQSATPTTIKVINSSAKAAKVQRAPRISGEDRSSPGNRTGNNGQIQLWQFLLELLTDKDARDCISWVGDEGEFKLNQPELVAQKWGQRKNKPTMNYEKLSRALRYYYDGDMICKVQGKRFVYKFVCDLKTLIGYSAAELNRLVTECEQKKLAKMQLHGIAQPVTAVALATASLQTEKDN
# In short: as §1
# ERG = target: T4, ERG (Homo sapiens, UniProt P11308 1-479); conditions: protein: recombinant; tags: N-terminal GST; dsDNA, one strand shown
# T4 sequence: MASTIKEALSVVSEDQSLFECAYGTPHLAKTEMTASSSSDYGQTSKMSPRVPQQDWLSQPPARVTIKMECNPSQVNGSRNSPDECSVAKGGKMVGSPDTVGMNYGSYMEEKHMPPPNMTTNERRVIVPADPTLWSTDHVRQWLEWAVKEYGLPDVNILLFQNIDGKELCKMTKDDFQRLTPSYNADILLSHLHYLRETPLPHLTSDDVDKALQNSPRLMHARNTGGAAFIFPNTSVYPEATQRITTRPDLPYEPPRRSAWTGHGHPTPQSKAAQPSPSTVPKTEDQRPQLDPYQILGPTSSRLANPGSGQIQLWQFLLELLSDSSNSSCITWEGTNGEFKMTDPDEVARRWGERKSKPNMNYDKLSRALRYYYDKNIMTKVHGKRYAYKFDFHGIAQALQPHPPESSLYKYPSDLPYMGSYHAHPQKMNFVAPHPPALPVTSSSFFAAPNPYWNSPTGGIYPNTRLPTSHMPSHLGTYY
# In short: as §1
# ELF1 = ELF1 (Homo sapiens, UniProt P32519 1-619); conditions: protein: recombinant; tags: N-terminal GST; dsDNA, one strand shown
# In short: as §1
# EHF = target: T5, EHF (Homo sapiens, UniProt Q9NZC4 1-300); conditions: protein: recombinant; tags: N-terminal GST; dsDNA, one strand shown
# T5 sequence: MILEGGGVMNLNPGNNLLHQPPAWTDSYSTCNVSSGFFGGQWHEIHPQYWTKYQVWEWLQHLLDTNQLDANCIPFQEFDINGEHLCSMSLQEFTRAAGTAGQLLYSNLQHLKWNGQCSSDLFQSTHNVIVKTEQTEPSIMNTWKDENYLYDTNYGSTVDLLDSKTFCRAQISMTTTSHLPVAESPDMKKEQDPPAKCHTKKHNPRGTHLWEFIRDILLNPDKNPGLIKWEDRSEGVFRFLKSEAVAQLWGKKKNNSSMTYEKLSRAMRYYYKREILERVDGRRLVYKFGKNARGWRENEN
# In short: as §1
# SPI1 = SPI1 (Homo sapiens, UniProt P17947 1-270); conditions: protein: recombinant; tags: N-terminal GST; dsDNA, one strand shown
# In short: as §1
# SPIB = SPIB (Homo sapiens, UniProt Q01892 1-262); conditions: protein: recombinant; tags: N-terminal GST; dsDNA, one strand shown
# In short: as §1
# ELK3 = target: T6, ELK3 (Homo sapiens, UniProt P41970 1-407); conditions: protein: recombinant; tags: N-terminal GST; dsDNA, one strand shown
# T6 sequence: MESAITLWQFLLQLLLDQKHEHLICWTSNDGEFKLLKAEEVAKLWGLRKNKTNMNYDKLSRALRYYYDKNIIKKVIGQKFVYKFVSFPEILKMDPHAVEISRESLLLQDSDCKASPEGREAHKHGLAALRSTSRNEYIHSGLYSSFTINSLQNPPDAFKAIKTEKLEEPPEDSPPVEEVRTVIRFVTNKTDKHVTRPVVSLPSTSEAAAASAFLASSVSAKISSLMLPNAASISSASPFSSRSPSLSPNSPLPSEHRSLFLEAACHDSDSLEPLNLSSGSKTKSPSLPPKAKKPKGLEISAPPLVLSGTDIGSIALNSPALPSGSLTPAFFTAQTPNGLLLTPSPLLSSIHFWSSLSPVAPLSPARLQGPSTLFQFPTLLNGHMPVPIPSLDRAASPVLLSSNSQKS
# In short: as §1
# FEV = target: T7, FEV (Homo sapiens, UniProt Q99581 1-238); conditions: protein: recombinant; tags: N-terminal GST; dsDNA, one strand shown
# T7 sequence: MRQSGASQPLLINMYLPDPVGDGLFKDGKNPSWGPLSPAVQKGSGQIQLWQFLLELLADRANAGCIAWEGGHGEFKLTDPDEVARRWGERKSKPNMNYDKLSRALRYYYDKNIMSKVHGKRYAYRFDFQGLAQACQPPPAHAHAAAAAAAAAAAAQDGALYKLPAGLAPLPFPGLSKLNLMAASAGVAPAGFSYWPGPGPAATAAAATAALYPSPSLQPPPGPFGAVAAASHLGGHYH
# In short: as §1
# ETV5 = ETV5 (Homo sapiens, UniProt P41161 1-510); conditions: protein: recombinant; tags: N-terminal GST; dsDNA, one strand shown
# In short: as §1
# HSF1 = HSF1 (Homo sapiens, UniProt Q00613 1-529); conditions: protein: recombinant; tags: N-terminal GST; chain copies: 3; dsDNA, one strand shown
# In short: as §1
# SPIC = target: T8, SPIC (Homo sapiens, UniProt Q8N5J4 1-248); conditions: protein: recombinant; tags: N-terminal GST; dsDNA, one strand shown
# T8 sequence: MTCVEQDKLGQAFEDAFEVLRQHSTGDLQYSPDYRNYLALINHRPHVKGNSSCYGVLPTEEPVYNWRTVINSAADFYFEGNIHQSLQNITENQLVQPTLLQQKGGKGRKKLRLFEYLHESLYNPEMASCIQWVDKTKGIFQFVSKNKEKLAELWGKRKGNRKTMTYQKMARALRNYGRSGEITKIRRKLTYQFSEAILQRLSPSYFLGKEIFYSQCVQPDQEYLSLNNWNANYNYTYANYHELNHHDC
# In short: as §1
# ELF4 = ELF4 (Homo sapiens, UniProt Q99607 1-663); conditions: protein: recombinant; tags: N-terminal GST; dsDNA, one strand shown
# In short: as §1
# ELK4 = target: T9, ELK4 (Homo sapiens, UniProt P28324-2 1-405); conditions: protein: recombinant; tags: N-terminal GST; dsDNA, one strand shown
# T9 sequence: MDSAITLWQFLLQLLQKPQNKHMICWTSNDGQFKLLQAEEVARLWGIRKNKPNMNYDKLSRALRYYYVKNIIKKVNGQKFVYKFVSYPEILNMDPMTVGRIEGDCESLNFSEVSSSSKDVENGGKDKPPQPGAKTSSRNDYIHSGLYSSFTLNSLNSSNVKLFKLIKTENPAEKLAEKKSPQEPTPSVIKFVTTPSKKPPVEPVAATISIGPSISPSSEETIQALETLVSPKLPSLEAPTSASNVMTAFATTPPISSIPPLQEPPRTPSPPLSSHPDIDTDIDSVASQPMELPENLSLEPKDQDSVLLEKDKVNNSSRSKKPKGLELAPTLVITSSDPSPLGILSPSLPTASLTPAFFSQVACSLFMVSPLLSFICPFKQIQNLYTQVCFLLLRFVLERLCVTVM
# In short: as §1
# ETV2 = target: T10, ETV2 (Homo sapiens, UniProt O00321 1-342); conditions: protein: recombinant; tags: N-terminal GST; dsDNA, one strand shown
# T10 sequence: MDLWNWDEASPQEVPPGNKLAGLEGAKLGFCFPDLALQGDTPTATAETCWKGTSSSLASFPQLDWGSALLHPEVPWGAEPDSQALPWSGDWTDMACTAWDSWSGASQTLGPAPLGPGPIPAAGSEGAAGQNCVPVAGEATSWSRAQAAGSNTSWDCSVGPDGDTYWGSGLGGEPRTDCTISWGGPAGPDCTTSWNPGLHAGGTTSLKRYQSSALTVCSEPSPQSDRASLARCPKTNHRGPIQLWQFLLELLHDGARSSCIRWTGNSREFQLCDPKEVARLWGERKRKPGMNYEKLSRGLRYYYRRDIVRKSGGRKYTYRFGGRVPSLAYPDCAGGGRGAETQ
# In short: as §1
# ELF3 = target: T11, ELF3 (Homo sapiens, UniProt P78545 1-371); conditions: protein: recombinant; tags: N-terminal GST; dsDNA, one strand shown
# T11 sequence: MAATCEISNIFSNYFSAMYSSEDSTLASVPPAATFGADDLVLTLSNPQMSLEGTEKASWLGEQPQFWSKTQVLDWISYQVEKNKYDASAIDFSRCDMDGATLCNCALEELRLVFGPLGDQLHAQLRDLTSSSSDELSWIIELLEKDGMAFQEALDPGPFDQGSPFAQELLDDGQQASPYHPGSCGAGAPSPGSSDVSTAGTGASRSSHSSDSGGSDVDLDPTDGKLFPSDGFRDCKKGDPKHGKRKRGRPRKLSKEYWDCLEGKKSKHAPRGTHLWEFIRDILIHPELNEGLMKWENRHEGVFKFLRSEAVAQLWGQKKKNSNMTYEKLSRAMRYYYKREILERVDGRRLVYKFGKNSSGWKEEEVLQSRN
# In short: as §1
# CRX = CRX (Homo sapiens, UniProt O43186 1-299); conditions: protein: recombinant; tags: N-terminal GST; dsDNA, one strand shown
# In short: as §1
# ETV1 = ETV1 (Homo sapiens, UniProt P50549 1-477); conditions: protein: recombinant; tags: N-terminal GST; dsDNA, one strand shown
# In short: as §1
# ELF1, sequence (P32519 whole entry): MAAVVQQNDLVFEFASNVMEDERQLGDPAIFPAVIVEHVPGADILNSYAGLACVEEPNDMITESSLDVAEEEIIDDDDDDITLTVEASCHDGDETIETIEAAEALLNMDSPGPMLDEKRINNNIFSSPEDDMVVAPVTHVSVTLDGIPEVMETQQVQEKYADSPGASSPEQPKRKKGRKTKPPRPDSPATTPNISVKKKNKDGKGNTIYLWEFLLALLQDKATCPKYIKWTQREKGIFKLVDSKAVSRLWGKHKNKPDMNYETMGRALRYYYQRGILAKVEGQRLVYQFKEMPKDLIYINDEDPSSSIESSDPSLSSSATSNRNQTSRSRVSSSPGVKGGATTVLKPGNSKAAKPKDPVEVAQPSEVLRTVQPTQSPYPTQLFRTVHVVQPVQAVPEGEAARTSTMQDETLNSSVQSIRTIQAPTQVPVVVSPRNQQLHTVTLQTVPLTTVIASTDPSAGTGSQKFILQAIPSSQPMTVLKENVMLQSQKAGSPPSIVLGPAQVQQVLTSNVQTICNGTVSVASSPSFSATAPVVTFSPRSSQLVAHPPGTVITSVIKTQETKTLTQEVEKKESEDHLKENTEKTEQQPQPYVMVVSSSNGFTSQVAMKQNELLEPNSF
# SPIB, sequence (Q01892 whole entry): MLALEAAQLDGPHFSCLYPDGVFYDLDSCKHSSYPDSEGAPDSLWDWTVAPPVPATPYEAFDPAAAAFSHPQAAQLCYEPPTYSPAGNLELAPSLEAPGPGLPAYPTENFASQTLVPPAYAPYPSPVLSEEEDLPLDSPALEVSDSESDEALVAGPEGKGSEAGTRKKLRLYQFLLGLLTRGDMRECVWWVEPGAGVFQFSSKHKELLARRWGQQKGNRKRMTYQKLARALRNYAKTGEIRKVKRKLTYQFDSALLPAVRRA
# ETV5, sequence (P41161 whole entry): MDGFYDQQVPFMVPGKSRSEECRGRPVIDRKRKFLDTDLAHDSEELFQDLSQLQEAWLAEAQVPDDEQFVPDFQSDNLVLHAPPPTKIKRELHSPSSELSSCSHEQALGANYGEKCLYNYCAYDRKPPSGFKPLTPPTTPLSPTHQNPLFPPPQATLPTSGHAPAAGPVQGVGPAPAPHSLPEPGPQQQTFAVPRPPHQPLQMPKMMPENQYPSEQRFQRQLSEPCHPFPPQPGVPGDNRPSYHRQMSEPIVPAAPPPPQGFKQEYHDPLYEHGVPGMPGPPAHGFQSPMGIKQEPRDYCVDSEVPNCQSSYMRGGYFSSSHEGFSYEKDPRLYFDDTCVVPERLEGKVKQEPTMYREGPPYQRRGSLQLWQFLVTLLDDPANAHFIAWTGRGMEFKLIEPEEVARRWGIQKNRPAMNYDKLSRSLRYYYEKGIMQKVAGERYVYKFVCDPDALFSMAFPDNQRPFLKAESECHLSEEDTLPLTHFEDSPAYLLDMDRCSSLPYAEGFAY
# ELF4, sequence (Q99607 whole entry): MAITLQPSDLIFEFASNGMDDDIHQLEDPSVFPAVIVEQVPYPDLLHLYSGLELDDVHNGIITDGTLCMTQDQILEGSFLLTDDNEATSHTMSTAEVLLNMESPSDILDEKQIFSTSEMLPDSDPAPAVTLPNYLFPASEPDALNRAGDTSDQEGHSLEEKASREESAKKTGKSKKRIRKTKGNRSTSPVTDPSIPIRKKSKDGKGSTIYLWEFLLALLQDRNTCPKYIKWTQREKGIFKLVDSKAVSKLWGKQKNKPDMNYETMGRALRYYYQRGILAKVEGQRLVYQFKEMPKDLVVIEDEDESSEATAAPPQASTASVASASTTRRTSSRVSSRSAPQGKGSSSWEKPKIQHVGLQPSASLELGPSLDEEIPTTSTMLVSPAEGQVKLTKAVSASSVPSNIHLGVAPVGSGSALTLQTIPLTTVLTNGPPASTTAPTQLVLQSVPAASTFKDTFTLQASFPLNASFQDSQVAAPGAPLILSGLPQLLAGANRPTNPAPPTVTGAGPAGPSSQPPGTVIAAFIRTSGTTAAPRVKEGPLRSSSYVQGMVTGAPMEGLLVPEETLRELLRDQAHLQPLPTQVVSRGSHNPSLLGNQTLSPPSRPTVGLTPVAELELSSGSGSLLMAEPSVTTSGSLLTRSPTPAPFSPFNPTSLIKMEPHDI
# HSF1, sequence (Q00613 whole entry): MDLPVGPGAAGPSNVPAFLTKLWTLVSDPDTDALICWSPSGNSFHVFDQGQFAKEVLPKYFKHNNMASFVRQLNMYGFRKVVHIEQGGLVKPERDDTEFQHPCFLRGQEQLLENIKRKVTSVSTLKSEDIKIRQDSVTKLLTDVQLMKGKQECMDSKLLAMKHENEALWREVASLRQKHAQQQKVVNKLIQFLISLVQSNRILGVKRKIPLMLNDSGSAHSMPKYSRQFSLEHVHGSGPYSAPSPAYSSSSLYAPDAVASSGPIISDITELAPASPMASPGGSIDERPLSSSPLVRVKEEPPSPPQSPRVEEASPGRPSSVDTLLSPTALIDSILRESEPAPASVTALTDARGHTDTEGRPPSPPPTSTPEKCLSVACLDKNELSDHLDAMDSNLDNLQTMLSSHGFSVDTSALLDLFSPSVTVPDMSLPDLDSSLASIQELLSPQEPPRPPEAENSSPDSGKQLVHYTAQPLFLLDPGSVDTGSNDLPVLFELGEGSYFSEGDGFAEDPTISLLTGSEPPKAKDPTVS
# ETV1, sequence (P50549 whole entry): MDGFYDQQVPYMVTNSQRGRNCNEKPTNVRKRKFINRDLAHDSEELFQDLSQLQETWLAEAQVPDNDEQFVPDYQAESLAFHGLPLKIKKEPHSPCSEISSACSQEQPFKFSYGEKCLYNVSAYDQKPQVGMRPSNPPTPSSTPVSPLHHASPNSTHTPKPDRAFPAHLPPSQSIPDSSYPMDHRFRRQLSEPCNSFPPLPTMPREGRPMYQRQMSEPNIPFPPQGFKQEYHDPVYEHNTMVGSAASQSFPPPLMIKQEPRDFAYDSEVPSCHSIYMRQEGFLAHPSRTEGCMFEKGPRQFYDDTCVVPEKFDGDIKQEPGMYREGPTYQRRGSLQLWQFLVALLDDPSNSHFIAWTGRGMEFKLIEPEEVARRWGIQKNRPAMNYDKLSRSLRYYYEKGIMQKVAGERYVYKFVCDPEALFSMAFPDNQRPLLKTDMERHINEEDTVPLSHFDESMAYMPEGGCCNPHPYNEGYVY
# CRX, sequence (O43186 whole entry): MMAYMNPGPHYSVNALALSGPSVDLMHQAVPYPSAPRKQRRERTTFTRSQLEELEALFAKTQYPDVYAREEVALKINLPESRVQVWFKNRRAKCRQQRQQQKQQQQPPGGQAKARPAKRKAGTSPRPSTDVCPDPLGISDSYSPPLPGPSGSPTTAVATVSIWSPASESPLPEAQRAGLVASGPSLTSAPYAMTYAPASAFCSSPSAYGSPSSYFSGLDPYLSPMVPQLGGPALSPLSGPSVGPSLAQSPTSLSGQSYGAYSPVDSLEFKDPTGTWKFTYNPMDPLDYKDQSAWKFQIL
sequence,measurement,setting,value
TCACTG,binding signal,FLI1,"1.21 fold enrichment (6-mer frequency, TF over GST control)"
same,binding signal,ELK1,"1.16 fold enrichment (6-mer frequency, TF over GST control)"
same,binding signal,GABPA,"1.22 fold enrichment (6-mer frequency, TF over GST control)"
same,binding signal,ERG,"1.27 fold enrichment (6-mer frequency, TF over GST control)"
same,binding signal,ELF1,"1.26 fold enrichment (6-mer frequency, TF over GST control)"
same,binding signal,EHF,"1.18 fold enrichment (6-mer frequency, TF over GST control)"
same,binding signal,SPI1,"1.15 fold enrichment (6-mer frequency, TF over GST control)"
same,binding signal,SPIB,"1.3 fold enrichment (6-mer frequency, TF over GST control)"
same,binding signal,ELK3,"1.2 fold enrichment (6-mer frequency, TF over GST control)"
same,binding signal,FEV,"1.22 fold enrichment (6-mer frequency, TF over GST control)"
same,binding signal,ETV5,"1.15 fold enrichment (6-mer frequency, TF over GST control)"
same,binding signal,HSF1,"1.15 fold enrichment (6-mer frequency, TF over GST control)"
same,binding signal,SPIC,"1.24 fold enrichment (6-mer frequency, TF over GST control)"
same,binding signal,ELF4,"1.17 fold enrichment (6-mer frequency, TF over GST control)"
same,binding signal,ELK4,"1.14 fold enrichment (6-mer frequency, TF over GST control)"
same,binding signal,ETV2,"1.15 fold enrichment (6-mer frequency, TF over GST control)"
same,binding signal,ELF3,"1.48 fold enrichment (6-mer frequency, TF over GST control)"
same,binding signal,CRX,"1.09 fold enrichment (6-mer frequency, TF over GST control)"
same,binding signal,ETV1,"1.21 fold enrichment (6-mer frequency, TF over GST control)"
